# In PubChem BioAssay (NCI):
# About 83,000 compounds went through this panel and 20% of them were active in at least one assay; those are over-represented in the sample as a whole.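 Note: values are percent growth. 100 is the growth of untreated cells, values between 100 and 0 indicate rising inhibition; between -100 and 0 indicates cell death.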 A number with no mark means an inactive call. Calls of active or inactive are those of the source. How the source made its calls: active means growth percent below 10; inactive means the rest.
# Columns and labels:
# Assay in all cases: NCI-60 one-dose screen, 48 h (100 = growth as untreated, 0 = no growth, -100 = all killed)
# Conditions in all cases: 10 µM
# NCI-H23 lung = test system: NCI-H23 lung
# NCI-H226 lung = test system: NCI-H226 lung
# NCI-H322M lung = test system: NCI-H322M lung
# HOP-62 NSCLC = test system: HOP-62 NSCLC
# NCI-H460 lung = test system: NCI-H460 lung
# HOP-92 NSCLC = test system: HOP-92 NSCLC
# NCI-H522 lung = test system: NCI-H522 lung
# A549/ATCC NSCLC = test system: A549/ATCC NSCLC
# 786-0 renal = test system: 786-0 renal
# COLO 205 colon = test system: COLO 205 colon
# DU-145 prostate = test system: DU-145 prostate
# K-562 leukemia = test system: K-562 leukemia
# MALME-3M melanoma = test system: MALME-3M melanoma
# MDA-MB-231 breast = test system: MDA-MB-231 breast
# RXF 393 renal = test system: RXF 393 renal
# SF-268 CNS = test system: SF-268 CNS
# SF-295 CNS = test system: SF-295 CNS
# SF-539 CNS = test system: SF-539 CNS
# UACC-257 melanoma = test system: UACC-257 melanoma
# M14 melanoma = test system: M14 melanoma
SMILES,growth (NCI-H23 lung),growth (NCI-H226 lung),growth (NCI-H322M lung),growth (HOP-62 NSCLC),growth (NCI-H460 lung),growth (HOP-92 NSCLC),growth (NCI-H522 lung),growth (A549/ATCC NSCLC),growth (786-0 renal),growth (COLO 205 colon),growth (DU-145 prostate),growth (K-562 leukemia),growth (MALME-3M melanoma),growth (MDA-MB-231 breast),growth (RXF 393 renal),growth (SF-268 CNS),growth (SF-295 CNS),growth (SF-539 CNS),growth (UACC-257 melanoma),growth (M14 melanoma)
O=C(O)c1ccc(CNc2ccc(C(=O)CCl)cc2)cc1,116%,97.2%,102%,98.5%,103%,77.4%,-41.9% (active),94.9%,109%,97.3%,101%,92.1%,111%,104%,78.4%,109%,86.1%,102%,75%,105%
CCc1ccc(-c2nnc(COc3ccc(-c4nc5cc(Cl)c(Cl)cc5[nH]4)cc3OC)o2)cc1,67.8%,103%,83.6%,102%,24.5%,72.2%,82.8%,39.3%,77.1%,57.1%,66.6%,15.5%,57.9%,58%,46%,99.1%,88.2%,26.1%,91.4%,52.6%
O=C(c1ccc(Cl)cc1)c1no[n+]([O-])c1C(=O)c1ccc(Cl)cc1,98.4%,102%,107%,104%,108%,88.4%,-77.8% (active),104%,-34.5% (active),107%,94.1%,5.95% (active),-76.2% (active),124%,44.6%,102%,83.8%,98.5%,104%,92.5%
Nc1ccc(C2=CC(c3ccc(Cl)cc3)N3C=CSC3=N2)cc1 (stereo not given),-46.6% (active),-71.4% (active),-57.2% (active),-63.8% (active),-6.81% (active),-22.7% (active),-65.9% (active),-39.3% (active),-90.9% (active),-85.1% (active),-44.6% (active),3.22% (active),-82.8% (active),-14.4% (active),-93.1% (active),-41.9% (active),-0.33% (active),-55.8% (active),-78.1% (active),-71.1% (active)
Nc1c(C(=O)NC2CCCCC2)sc2nc3c(cc12)C(=O)CCC3,98.7%,95.4%,105%,120%,103%,82.9%,98.6%,84.5%,99.5%,116%,102%,88.4%,139%,101%,92.1%,109%,88.8%,107%,88.1%,103%
Cc1ccc(/C(CS(=O)(=O)c2ccc(C)cc2)=N\O)cc1,99.9%,93.6%,104%,111%,106%,87.4%,97%,94.6%,102%,118%,111%,105%,116%,103%,93.6%,108%,90.8%,97.3%,97%,116%
Cc1cccc2c1O/C(=C\c1ncc([N+](=O)[O-])n1C)C2=O,-13.7% (active),-25% (active),-17.9% (active),-33.5% (active),-29.1% (active),-32.6% (active),-55.8% (active),-25.7% (active),-28.5% (active),-52.3% (active),-29.7% (active),0.421% (active),-51.5% (active),-7.78% (active),-63.7% (active),-26.4% (active),-15.2% (active),-61% (active),-40.8% (active),-49.2% (active)
CCOC(=O)Nc1ccc2c(c1)C(=O)N(CCOC)c1ccccc1O2,52%,77.1%,43%,43%,23%,45%,18.4%,44.8%,45.3%,13%,43.8%,20.3%,61.2%,62.3%,56%,56.9%,28.8%,30.3%,61.7%,19.8%
NC1CCC(Nc2nc(NCc3ccc(-c4ccccc4O)nc3)c3ncn(C4CCCC4)c3n2)CC1 (stereo not given),-50.2% (active),-3.35% (active),10.1%,-9.04% (active),-8.3% (active),-17.7% (active),-55.2% (active),-25.2% (active),-38.3% (active),-70.4% (active),-4.56% (active),-41.2% (active),-76.1% (active),-22% (active),-67.4% (active),-25.8% (active),-14.4% (active),-81% (active),-68.6% (active),-81.5% (active)
COc1cccc2c1C(=O)c1c(O)c3c(c(O)c1C2=O)C[C@@](O)(C(=O)COC(=O)c1cccnc1)C[C@@H]3OC1CC(N)C(O)C(C)O1 (stereo not given in full),-24.7% (active),-28.5% (active),-19.5% (active),-7.51% (active),4.13% (active),-26.3% (active),-75.6% (active),-0.944% (active),3.23% (active),-68.8% (active),7.78% (active),1.5% (active),-66.7% (active),-18.6% (active),-64.5% (active),-30% (active),-56.8% (active),-36.4% (active),-54.7% (active),-43.4% (active)
CCOC(=O)c1c(C(F)(F)F)n([O-])c2ccc(OC)cc2[n+]1=O,30.3%,47.4%,58%,17.1%,18.7%,-34.7% (active),-25.9% (active),26.8%,42.2%,31.1%,26.2%,2.01% (active),25.8%,19.8%,41.9%,31.1%,-36% (active),48.8%,-5.73% (active),26.9%
CC1(CO)CCCC12OCCO2 (stereo not given),106%,99.7%,107%,100%,105%,120%,93%,101%,102%,114%,117%,100%,113%,104%,100%,110%,82.3%,96.2%,99.8%,106%
COC(=O)C1(C(=O)OC)C2C(=O)C3C(C21)C3(C(=O)OC(C)(C)C)C(=O)OC(C)(C)C (stereo not given),107%,89.5%,108%,99.9%,113%,97.8%,111%,109%,102%,115%,118%,103%,115%,121%,105%,111%,103%,115%,107%,104%
Cc1cc(OI)c(C(C)C)cc1-c1cc(C(C)C)c(OI)cc1C,94.9%,93.7%,95.9%,84.9%,106%,101%,94.5%,94.3%,103%,114%,101%,98.8%,105%,104%,101%,96.8%,101%,94.3%,101%,104%
COc1cccc2c1C(=O)c1c(O)c3c(c(O)c1C2=O)C[C@@](O)(C(=O)COC(=O)c1ccccc1)C[C@@H]3OC1CC(N)C(O)C(C)O1 (stereo not given in full),-65.6% (active),-71.9% (active),-95.7% (active),-96.8% (active),-80.9% (active),-77.9% (active),-85.8% (active),-85.1% (active),-83.9% (active),-90.9% (active),-87.6% (active),-73.7% (active),-88.4% (active),-82% (active),-80.3% (active),-65.6% (active),-91.2% (active),-94.7% (active),-91.3% (active),-69.9% (active)
Cc1ccc([P+](Cc2ccc([N+](=O)[O-])cc2)(c2ccc(C)cc2)c2ccc(C)cc2)cc1,41%,80.6%,69.3%,70.8%,60.5%,-19.6% (active),0.971% (active),81%,82.4%,7.68% (active),78.3%,11.2%,-15% (active),41.6%,67.2%,54.2%,45.2%,69%,-14.6% (active),19%
